# From PubChem BioAssay (NCATS)
# Inconclusive results are not listed. Where a call stands in place of a potency, no number is given. Activity calls are given as the source filed them. The call rests on the fitted dose curve; in most records, active means well fitted curve in the direction sought with a large enough effect; inconclusive means small, poorly fitted or top-dose-only effect, or another doubt; inactive means no such curve, though single readings can be large; an effect the other way counts as inactive or inconclusive.
# Test: P-glycoprotein substrates identified in KB-8-5-11 adenocarcinoma cell line, qHTS therapeutic library screen (AID 1346987); further: nearly all actives have a fitted effect of over 65% in size; further: potency means the concentration at half of the fitted maximal effect
# Conditions: KB-8-5-11 (P-gp overexpressing) viability, CellTiter-Glo, 72 h; series mostly up to 44.5 µM
# Method in brief: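 Steps: plate 500 KB-8-5-11 cells/well in DMEM + 10% FCS (colchicine removed); pin compounds in dose-response; incubate 72 h, 37 degree C, 5% CO2; add CellTiter-Glo, 5 min; read luminescence.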
row,Compound,Potency
1,CC(C(O)c1ccccc1)N(C)CCOC(c1ccccc1)c1ccccc1 (centres undefined),14.6 µM (active)
2,CC(C)(C)c1nnc(NS(=O)(=O)c2ccccc2)s1,inactive
3,CCC(C(=O)NC(=O)NC(C)=O)c1ccccc1 (centres undefined),inactive
4,COC(=O)c1c(Cl)c(Cl)c(C(=O)OC)c(Cl)c1Cl,inactive
5,CCOC(=O)NNc1ccc(N(CC)CC(C)O)nn1 (centres undefined),inactive
6,CCO[C@H](Cc1ccc(OCCc2ccc(OS(C)(=O)=O)cc2)cc1)C(=O)O,inactive
7,Nc1c(NC/C=C\COc2cc(CN3CCCCC3)ccn2)c(=O)c1=O,inactive
8,O=C(NN1CCCC1)NS(=O)(=O)c1ccc(Cl)cc1,inactive
9,N[C@@H](Cc1cc(I)c(O)c(I)c1)C(=O)O,inactive
10,CC(=O)OCC(=O)[C@@]1(O)[C@H](OC(C)=O)C[C@H]2[C@@H]3CCC4=CC(=O)C=C[C@]4(C)[C@@]3(F)[C@@H](O)C[C@@]21C,inactive
11,O=C(O)c1ccccc1Nc1cc(Cl)ccc1C(=O)O,inactive
12,CCOC(=O)OCC/C(SC(=O)OCC)=C(\C)N(C=O)Cc1cnc(C)nc1N,inactive
13,CCOc1ccc(NS(=O)(=O)c2ccc(N)cc2)nn1,inactive
14,C[N+]1(C)CCC(OC(=O)C(O)(c2ccccc2)C2CCCC2)C1 (centres undefined),inactive
15,CC1(C)S[C@@H]2[C@H](NC(=O)C(c3ccccc3)S(=O)(=O)O)C(=O)N2[C@H]1C(=O)O (some centres undefined),inactive
16,O=C(Oc1ccccc1)c1cccc(C(=O)Oc2ccccc2)c1,inactive
17,O=C(O)CCCC[C@@H]1SC[C@@H]2NC(=O)N[C@@H]21,inactive
18,CC(=O)[C@H]1CC[C@H]2[C@@H]3C=CC4=CC(=O)CC[C@@]4(C)[C@@H]3CC[C@]12C,inactive
19,O=[N+]([O-])c1nccn1CO[C@@H](CO)[C@H](O)CO,inactive

row,Compound,Potency
1,Cc1cc2nc3ccc(=[N+](C)C)cc-3sc2cc1N,6.51 µM (active)
2,O=C(O)[C@H](O)[C@@H](O)[C@H](O[C@@H]1O[C@H](CO)[C@H](O)[C@H](O)[C@H]1O)[C@H](O)CO,inactive
3,O=C(COCCOCCOCC(=O)Nc1c(I)cc(I)c(C(=O)O)c1I)Nc1c(I)cc(I)c(C(=O)O)c1I,inactive
4,O=C(O)/C=C(\CC(=O)O)C(=O)O,inactive
5,CCCCCC[C@@H](CCC)C(=O)O,inactive
6,CN(C(=O)C(Cl)Cl)c1ccc(OC(=O)c2ccco2)cc1,inactive
7,CC(=O)OCC(=O)[C@@]1(O)CCC2C3CCC4=CC(=O)CC[C@]4(C)C3[C@@H](O)C[C@@]21C (some centres undefined),inactive
8,Cc1nc([N+](=O)[O-])cn1-c1ccc([N+](=O)[O-])cc1,inactive
9,CC(C)C(C)(C)C(C)(C)C(C)(C)S,inactive
10,CCCCC/C=C\C/C=C\CCCCCCCC(=O)NC(C)c1ccccc1 (centres undefined),inactive
11,CN1C(=O)CC(C)(c2ccccc2)C1=O (centres undefined),inactive
12,CN1[C@@H]2CC[C@H]1CC(NC(=O)n1c(=O)[nH]c3ccccc31)C2 (some centres undefined),inactive
13,CO[C@@H]1[C@@H](O[C@@H]2O[C@H](C)[C@@H](O[C@H]3C[C@@](C)(O)[C@@H](O)[C@H](C)O3)[C@H](N(C)C)[C@H]2O)[C@@H](CC=O)C[C@@H](C)[C@@H](O[C@@H]2CC[C@H](N(C)C)[C@@H](C)O2)/C=C/C=C/C[C@@H](C)OC(=O)C[C@H]1OC(C)=O,inactive
14,Cc1c(C)c2c(c(C)c1OC(=O)CCC(=O)OCCO)CC[C@@](C)(CCC[C@H](C)CCC[C@H](C)CCCC(C)C)O2,inactive
15,CCN1CCN(C(=O)N[C@@H](C(=O)N[C@@H]2C(=O)N3[C@@H]2SC(C)(C)[C@H]3C(=O)O)c2ccccc2)C(=O)C1=O,inactive
16,CN1CCC(=C2c3ccccc3CCc3cccnc32)CC1,inactive
17,CC(=O)CC/C=C(\C)CC/C=C(\C)CC/C=C(\C)CCC=C(C)C,inactive
18,OC[C@]1(O)OC[C@@H](O)[C@H](O)[C@@H]1O,inactive

# Test: NS1 protein of Zika virus - qHTS assay to identify small molecule inhibitors in human HEK 293 cells (AID 1347053); further: nearly all actives have a fitted effect of over 55% in size
# Conditions: HEK293 ZIKV MR766 infection, NS1 TR-FRET, 24 h; series mostly up to 46.1 µM
# Method in brief: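 HEK 293 cells, seeded 20 h at 37 C, were pretreated with compound 1 h, then infected with ZIKV MR766 (MOI = 0.5) for 24 h. NS1 was read by TR-FRET with two anti-NS1 antibodies, normalized to uninfected and infected wells.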
row,Compound,Potency
1,CC(C(O)c1ccccc1)N(C)CCOC(c1ccccc1)c1ccccc1 (centres undefined),inactive
2,CC(C)(C)c1nnc(NS(=O)(=O)c2ccccc2)s1,inactive
3,CCC(C(=O)NC(=O)NC(C)=O)c1ccccc1 (centres undefined),inactive
4,COC(=O)c1c(Cl)c(Cl)c(C(=O)OC)c(Cl)c1Cl,inactive
5,CCOC(=O)NNc1ccc(N(CC)CC(C)O)nn1 (centres undefined),inactive
6,CCO[C@H](Cc1ccc(OCCc2ccc(OS(C)(=O)=O)cc2)cc1)C(=O)O,inactive
7,Nc1c(NC/C=C\COc2cc(CN3CCCCC3)ccn2)c(=O)c1=O,inactive
8,O=C(NN1CCCC1)NS(=O)(=O)c1ccc(Cl)cc1,inactive
9,N[C@@H](Cc1cc(I)c(O)c(I)c1)C(=O)O,inactive
10,CC(=O)OCC(=O)[C@@]1(O)[C@H](OC(C)=O)C[C@H]2[C@@H]3CCC4=CC(=O)C=C[C@]4(C)[C@@]3(F)[C@@H](O)C[C@@]21C,inactive
11,O=C(O)c1ccccc1Nc1cc(Cl)ccc1C(=O)O,inactive
12,CCOC(=O)OCC/C(SC(=O)OCC)=C(\C)N(C=O)Cc1cnc(C)nc1N,inactive
13,CCOc1ccc(NS(=O)(=O)c2ccc(N)cc2)nn1,inactive
14,C[N+]1(C)CCC(OC(=O)C(O)(c2ccccc2)C2CCCC2)C1 (centres undefined),inactive
15,CC1(C)S[C@@H]2[C@H](NC(=O)C(c3ccccc3)S(=O)(=O)O)C(=O)N2[C@H]1C(=O)O (some centres undefined),inactive
16,O=C(Oc1ccccc1)c1cccc(C(=O)Oc2ccccc2)c1,inactive
17,O=C(O)CCCC[C@@H]1SC[C@@H]2NC(=O)N[C@@H]21,inactive
18,CC(=O)[C@H]1CC[C@H]2[C@@H]3C=CC4=CC(=O)CC[C@@]4(C)[C@@H]3CC[C@]12C,inactive
19,O=[N+]([O-])c1nccn1CO[C@@H](CO)[C@H](O)CO,inactive

row,Compound,Potency
1,Cc1cc2nc3ccc(=[N+](C)C)cc-3sc2cc1N,inactive
2,O=C(O)[C@H](O)[C@@H](O)[C@H](O[C@@H]1O[C@H](CO)[C@H](O)[C@H](O)[C@H]1O)[C@H](O)CO,inactive
3,O=C(COCCOCCOCC(=O)Nc1c(I)cc(I)c(C(=O)O)c1I)Nc1c(I)cc(I)c(C(=O)O)c1I,inactive
4,O=C(O)/C=C(\CC(=O)O)C(=O)O,inactive
5,CCCCCC[C@@H](CCC)C(=O)O,inactive
6,CN(C(=O)C(Cl)Cl)c1ccc(OC(=O)c2ccco2)cc1,inactive
7,CC(=O)OCC(=O)[C@@]1(O)CCC2C3CCC4=CC(=O)CC[C@]4(C)C3[C@@H](O)C[C@@]21C (some centres undefined),inactive
8,Cc1nc([N+](=O)[O-])cn1-c1ccc([N+](=O)[O-])cc1,inactive
9,CC(C)C(C)(C)C(C)(C)C(C)(C)S,inactive
10,CCCCC/C=C\C/C=C\CCCCCCCC(=O)NC(C)c1ccccc1 (centres undefined),inactive
11,CN1C(=O)CC(C)(c2ccccc2)C1=O (centres undefined),inactive
12,CN1[C@@H]2CC[C@H]1CC(NC(=O)n1c(=O)[nH]c3ccccc31)C2 (some centres undefined),inactive
13,CO[C@@H]1[C@@H](O[C@@H]2O[C@H](C)[C@@H](O[C@H]3C[C@@](C)(O)[C@@H](O)[C@H](C)O3)[C@H](N(C)C)[C@H]2O)[C@@H](CC=O)C[C@@H](C)[C@@H](O[C@@H]2CC[C@H](N(C)C)[C@@H](C)O2)/C=C/C=C/C[C@@H](C)OC(=O)C[C@H]1OC(C)=O,inactive
14,Cc1c(C)c2c(c(C)c1OC(=O)CCC(=O)OCCO)CC[C@@](C)(CCC[C@H](C)CCC[C@H](C)CCCC(C)C)O2,inactive
15,CCN1CCN(C(=O)N[C@@H](C(=O)N[C@@H]2C(=O)N3[C@@H]2SC(C)(C)[C@H]3C(=O)O)c2ccccc2)C(=O)C1=O,inactive
16,CN1CCC(=C2c3ccccc3CCc3cccnc32)CC1,inactive
17,CC(=O)CC/C=C(\C)CC/C=C(\C)CC/C=C(\C)CCC=C(C)C,inactive
18,OC[C@]1(O)OC[C@@H](O)[C@H](O)[C@@H]1O,inactive
